Measured values: PubChem BioAssay (EPA / NIEHS)
Records with an inconclusive call do not appear. Active and inactive are the calls of the source. How the source made its calls, unless noted: active means hit-call score of the fitted dose curve at least 0.9, where 1 is the maximum; inactive means score below 0.9.

What was measured:
[1] = IUF_NPC4_neurite_length_120hr: Leibniz Research Institute for Environmental Medicine (IUF) 120-hour Neuronal Morphology Assay for Neurite Length (NPC4) (AID 2284302)
How it was run: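 hNPC spheres (0.3 mm, fetal brain GW 16-19) on PDL/laminin, DMEM:F12 3:1 + 1% N2, 37C 5% CO2; 7 concs + solvent control, day 0-5, half medium change d3; fix 120 h, TUBB3 ICC, mean neurite length um vs DMSO.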

[2] = IUF_NPC4_neurite_area_120hr: Leibniz Research Institute for Environmental Medicine (IUF) 120-hour Neuronal Morphology Assay for Neurite Area (NPC4) (AID 2284305; active means hit-call score of the fitted dose curve at least 0.9, where 1 is the maximum)
How it was run: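 hNPC spheres on PDL/laminin, N2 medium, 37C/5% CO2; dosed day 0, half-medium refresh day 3; fixed 120 h; TUBB3/Hoechst ICC, high-content imaging; neurite area = mean pixels per neuron (nuclei excluded); DMSO baseline, max 0.1%.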

[3] = IUF_NPC2-5_cytotoxicity_72hr: Cytotoxicity Assessment at 72 hours in the Leibniz Research Institute for Environmental Medicine (IUF) Neural Progenitor Cell Migration and Differentiation Assay for Cytotoxicity (NPC2-5) (AID 2284306; active means hit-call score of the fitted dose curve at least 0.9, where 1 is the maximum;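 further: LDH release into supernatant measured by resorufin fluorescence marking membrane damage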)
How it was run: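 hNPC spheres (0.3 mm), PDL/laminin, DMEM/F12 3:1 + 1% N2; cpd from d0, 7 concs + SC, DMSO max 0.1%; half-medium refresh d3. Readout: supernatant LDH via resorufin fluorescence (RFU), 72 h; gain-of-signal fit.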

[4] = IUF_NPC2-5_cytotoxicity_120hr: Cytotoxicity Assessment at 120 hours in the Leibniz Research Institute for Environmental Medicine (IUF) Neural Progenitor Cell Migration and Differentiation Assay (NPC2-5) (AID 2284307; active means hit-call score of the fitted dose curve at least 0.9, where 1 is the maximum;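 on AC50: LDH released into supernatant as membrane damage marker via resorufin fluorescence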)
How it was run: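 Human fetal neural progenitor spheres (0.3 mm, GW 16-19 cortex) were plated on poly-D-lysine/laminin in N2 differentiation medium and exposed for 120 h, with half-medium refresh at day 3. LDH release into supernatant was read by resorufin fluorescence.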

[5] = IUF_NPC2-5_cell_number_120hr: Cell Number Assessment at 120 hours in the Leibniz Research Institute for Environmental Medicine (IUF) Neural Progenitor Cell Migration and Differentiation Assay (NPC2-5) (AID 2284308);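 further: count of Hoechst-stained nuclei in migration zone around plated human neural progenitor spheres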
How it was run: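 Primary human fetal neural progenitor spheres (GW 16-19, 0.3 mm) plated on poly-D-lysine/laminin in N2 differentiation medium, exposed from day 0 for 120 h with half-medium refresh at day 3; Hoechst-positive nuclei counted in migration area versus DMSO control.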

[6] = IUF_NPC2-5_viability_120hr: Viability Assessment at 120 hours in the Leibniz Research Institute for Environmental Medicine (IUF) Neural Progenitor Cell Migration and Differentiation Assay (NPC2-5) (AID 2284312)
How it was run: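 Human fetal neural progenitor spheres (0.3 mm) plated on poly-D-lysine/laminin in N2 differentiation medium, exposed 120 h with half-medium refresh at day 3. Viability by alamar blue resazurin fluorescence; 7 concentrations, DMSO max 0.1%.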

[7] = IUF_NPC1_cytotoxicity_72hr: Cytotoxicity Assessment at 72 hours in the Leibniz Research Institute for Environmental Medicine (IUF) Neural Progenitor Cell Proliferation Assay (NPC1) (AID 2284332; active means hit-call score of the fitted dose curve at least 0.9, where 1 is the maximum;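 further: rising LDH signal means more cytotoxicity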)
How it was run: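 Membrane-integrity loss is scored from LDH released into the medium, detected as resorufin fluorescence, with activity fitted upward relative to baseline. Test material stays on human fetal-derived progenitor spheres for 72 h.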

[8] = target: sheep Cyclooxygenase-1 (Cox1), PTGS1 (gene 443551) (UniProt P05979); test: NVS_ENZ_oCOX1: NovaScreen (NVS) Enzymatic Assay for sheep Cyclooxygenase-1 (Cox1) (AID 2283239; active means hit-call score of the fitted dose curve at least 0.9, where 1 is the maximum;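 further: actives reduce cyclooxygenase activity so potencies are for inhibitors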)
sheep Cyclooxygenase-1 (Cox1), PTGS1 (gene 443551), sequence (P05979 whole entry, looked up): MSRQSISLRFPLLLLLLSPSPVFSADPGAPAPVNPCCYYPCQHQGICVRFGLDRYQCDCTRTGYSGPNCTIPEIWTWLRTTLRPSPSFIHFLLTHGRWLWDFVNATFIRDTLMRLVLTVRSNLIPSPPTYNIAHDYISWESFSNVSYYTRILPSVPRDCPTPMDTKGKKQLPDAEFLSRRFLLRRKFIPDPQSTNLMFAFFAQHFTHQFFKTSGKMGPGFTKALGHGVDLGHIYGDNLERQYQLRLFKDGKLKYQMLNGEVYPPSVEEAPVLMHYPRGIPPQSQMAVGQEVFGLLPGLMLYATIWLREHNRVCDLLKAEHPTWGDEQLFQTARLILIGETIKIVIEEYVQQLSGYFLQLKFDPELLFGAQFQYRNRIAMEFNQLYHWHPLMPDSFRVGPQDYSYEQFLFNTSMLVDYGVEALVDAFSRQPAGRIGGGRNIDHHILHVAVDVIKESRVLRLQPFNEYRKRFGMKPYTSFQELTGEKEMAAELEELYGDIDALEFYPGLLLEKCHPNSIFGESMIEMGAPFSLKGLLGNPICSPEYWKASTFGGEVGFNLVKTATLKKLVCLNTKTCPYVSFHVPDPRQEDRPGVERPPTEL
How it was run: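 Cell-free colorimetric assay of enzyme activity in a native extract of ovine seminal vesicles. Absorbance was read 0.66 hour after compound addition. Loss of signal relative to the DMSO negative control was scored, with actives from the 25 uM duplicate primary screen retested in concentration series.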

[9] = target: human Beta-secretase (BACE), BACE1 (gene 23621) (UniProt P56817); test: NVS_ENZ_hBACE: NovaScreen (NVS) Enzymatic Assay for human Beta-secretase (BACE) (AID 2283140; active means hit-call score of the fitted dose curve at least 0.9, where 1 is the maximum;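 further: hits are inhibitors that reduce fluorescent substrate signal versus DMSO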)
human Beta-secretase (BACE), BACE1 (gene 23621), sequence (P56817 whole entry, looked up): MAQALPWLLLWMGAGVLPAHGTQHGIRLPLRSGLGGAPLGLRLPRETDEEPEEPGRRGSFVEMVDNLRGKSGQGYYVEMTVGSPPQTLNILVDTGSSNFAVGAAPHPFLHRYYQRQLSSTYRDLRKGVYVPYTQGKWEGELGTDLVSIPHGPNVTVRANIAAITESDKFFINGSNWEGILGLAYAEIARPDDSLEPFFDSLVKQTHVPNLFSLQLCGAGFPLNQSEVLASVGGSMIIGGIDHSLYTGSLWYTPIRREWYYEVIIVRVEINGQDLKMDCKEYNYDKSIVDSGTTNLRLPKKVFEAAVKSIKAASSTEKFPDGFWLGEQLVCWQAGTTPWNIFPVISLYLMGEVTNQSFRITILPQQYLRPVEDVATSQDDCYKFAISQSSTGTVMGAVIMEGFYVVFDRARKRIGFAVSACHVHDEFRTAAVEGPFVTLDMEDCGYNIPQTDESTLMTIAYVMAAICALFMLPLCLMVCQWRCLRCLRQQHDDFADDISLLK
How it was run: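 Fluorescence intensity read-out of protease activity defines this endpoint; signal loss relative to DMSO baseline marks inhibition. Recombinant enzyme from SF9 cells, cell-free format, 1 h exposure. Single-concentration duplicate screen (25 uM) precedes concentration-series follow-up.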

[10] = target: Estrogen receptor (Homo sapiens) (UniProt P03372); test: NVS_NR_hER: NovaScreen (NVS) Nuclear Receptor Binding Assay for human Estrogen Receptor (ER) (AID 2283348; active means hit-call score of the fitted dose curve at least 0.9, where 1 is the maximum)
Estrogen receptor (Homo sapiens), sequence (P03372 whole entry, looked up): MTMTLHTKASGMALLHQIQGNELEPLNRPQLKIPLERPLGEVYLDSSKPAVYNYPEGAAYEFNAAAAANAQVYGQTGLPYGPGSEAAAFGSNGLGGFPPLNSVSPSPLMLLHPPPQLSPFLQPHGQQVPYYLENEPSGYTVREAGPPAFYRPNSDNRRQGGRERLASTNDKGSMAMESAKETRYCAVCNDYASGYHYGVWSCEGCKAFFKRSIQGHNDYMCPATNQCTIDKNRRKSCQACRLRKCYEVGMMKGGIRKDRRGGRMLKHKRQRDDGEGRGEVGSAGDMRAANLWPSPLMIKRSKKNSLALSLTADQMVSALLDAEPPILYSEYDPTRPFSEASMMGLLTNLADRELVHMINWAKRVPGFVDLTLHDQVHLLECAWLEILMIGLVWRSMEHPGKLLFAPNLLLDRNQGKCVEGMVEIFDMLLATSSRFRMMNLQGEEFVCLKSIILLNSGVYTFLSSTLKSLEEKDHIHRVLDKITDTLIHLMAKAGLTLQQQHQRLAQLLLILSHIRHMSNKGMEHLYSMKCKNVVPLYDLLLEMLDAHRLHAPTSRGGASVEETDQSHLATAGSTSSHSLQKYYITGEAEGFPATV
How it was run: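 MCF7-derived receptor extract, radiolabelled ligand, competitive displacement. Read: scintillation counts at 18 h. DMSO = negative control/baseline. Primary 25 uM duplicate; follow-up concentration–response.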

[11] = CCTE_Shafer_MEA_dev_firing_rate_mean: CCTE's Neural Network Formation Assay for Mean Firing Rate, Shafer Lab (AID 2284031)
How it was run: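 Steps: seed rat cortical cells (1.5 x 10^5/well) with laminin on PEI-coated MEA; dose day 0; record DIV 5/7/9/12, full media and compound exchange after DIV 5 and 9 recordings; compute well-mean firing rate AUC.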

[12] = CCTE_Shafer_MEA_dev_per_burst_spike_percent: CCTE's Neural Network Formation Assay for Percent of Spikes in a Burst, Shafer Lab (AID 2284032)
How it was run: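 Value is trapezoidal AUC over recordings on days 5, 7, 9 and 12 of the well-mean fraction of spikes falling in single-electrode bursts; rat cortical cultures exposed continuously from plating, treatment renewed DIV 5 and 9, fitted downward against DMSO.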

[13] = CCTE_Shafer_MEA_dev_active_electrodes_number: CCTE's Neural Network Formation Assay for Number of Active Electrodes, Shafer Lab (AID 2284040; active means hit-call score of the fitted dose curve at least 0.9, where 1 is the maximum)
How it was run: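 Counts electrodes per well firing at least 5 spikes/min, recorded on days 5, 7, 9 and 12 in rat cortical cultures dosed continuously from plating (treatment refreshed DIV 5, 9). Value is the area under the curve over recordings, fitted downward relative to DMSO.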

[14] = CCTE_Shafer_MEA_dev_burst_rate: CCTE's Neural Network Formation Assay for Burst Rate, Shafer Lab (AID 2284042)
How it was run: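 Developmental network assay measuring how 12-day exposure of rat cortical neuron cultures alters bursting on extracellular MEA recordings. Values are AUC of well-mean burst rate across four recording days, relative to DMSO vehicle.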

[15] = CCTE_Shafer_MEA_dev_per_burst_interspike_interval: CCTE's Neural Network Formation Assay for Burst Interspike Interval, Shafer Lab (AID 2284044)
How it was run: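 Rat cortical primary cultures, 16 electrodes/well; compound from plating, renewed with full media change DIV 5 and 9. Spikes via adaptive detector; per-burst ISI well-mean over active bursting electrodes; AUC of DIV 5/7/9/12 recordings; loss-direction fit vs DMSO.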

[16] = CCTE_Shafer_MEA_dev_burst_duration_mean: CCTE's Neural Network Formation Assay for Mean Burst Duration, Shafer Lab (AID 2284045);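 on AC50: curve fitted for loss meaning shorter burst duration than DMSO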
How it was run: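 Rat cortical cultures, 1.5 x 10^5 cells/well with laminin drop; continuous dosing days 0–12, media plus treatment refreshed DIV 5, 9. AxIS adaptive spike detection; mean single-electrode burst duration, AUC over four recordings, negative direction vs DMSO.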

[17] = CCTE_Shafer_MEA_dev_interburst_interval_mean: CCTE's Neural Network Formation Assay for Mean Interburst Interval, Shafer Lab (AID 2284046);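 further: well-mean interburst interval of bursting electrodes as AUC over four recording days; curve fitted for decrease in interburst interval relative to DMSO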
How it was run: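 Network formation assay in primary rat cortical cultures, exposed from DIV 0 to 12. Mean interburst interval per well, integrated as AUC over four recordings.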

[18] = CCTE_Shafer_MEA_dev_inter_network_spike_interval_mean: CCTE's Neural Network Formation Assay for Mean Inter-network Spike Interval, Shafer Lab (AID 2284047)
How it was run: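 Compound was given at plating to primary rat cortical neurons and renewed with full medium changes on DIV 5 and 9. Extracellular activity was recorded on days 5, 7, 9, 12; AUC values were fitted for loss relative to DMSO control.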

[19] = CCTE_Shafer_MEA_dev_network_spike_number: CCTE's Neural Network Formation Assay for Number of Network Spikes, Shafer Lab (AID 2284048);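 further: synchronized bursts across electrodes counted on days 5 7 9 12 and integrated as AUC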
How it was run: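 Rat cortical primary cultures on 48-well MEA (16 electrodes/well); continuous exposure DIV 0–12, full medium and treatment exchange DIV 5, 9. Readout: network spike count, AxIS adaptive detection, recordings DIV 5/7/9/12 collapsed to AUC; loss-of-signal fit, DMSO baseline.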

[20] = CCTE_Shafer_MEA_dev_network_spike_peak: CCTE's Neural Network Formation Assay for Mean Number of Electrodes in Network Spike, Shafer Lab (AID 2284049)
How it was run: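 Network-spike peak electrode count from recordings on days 5, 7, 9 and 12 was combined as trapezoidal area under the curve. Rat cortical cultures were treated continuously from plating, with compound renewed at each feed (DIV 5, 9); fits versus DMSO.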

With `Oc1cccc2ccccc12` the outcome [1] was “inactive”, the outcome [2] was “inactive” and the outcome [3] was “inactive”. The AC50 [4] was 0.216 µM (active), the outcome [5] was “inactive” and the outcome [6] was “inactive”. The outcome [7] was “inactive”.
In the case of `CC(C)CC(=O)O`, the AC50 [8] is reported as 25 µM (active).
In the case of `CCCCCCCCCC/C=C/C1CC(=O)OC1=O` (stereo not given), the AC50 [9] is reported as 45.4 µM (active).
With `c1cc(N(CC2CO2)CC2CO2)ccc1Cc1ccc(N(CC2CO2)CC2CO2)cc1` (stereo not given) the outcome [10] was “inactive”.
For `CC1(C)S[C@@H]2[C@H](NC(=O)[C@H](N)c3ccccc3)C(=O)N2[C@H]1C(=O)O`, the outcome [11] was “inactive”, the outcome [12] was “inactive” and the outcome [13] was “inactive”. For the same molecule, the outcome [14] was “inactive”, the outcome [15] was “inactive” and the AC50 [16] was 22.6 µM (active). For the same molecule, the outcome [17] was “inactive”, the outcome [18] was “inactive” and the outcome [19] was “inactive”. The outcome [20] was “inactive”.
With `N#CCN(CC#N)CCN(CC#N)CC#N` the outcome [8] was “inactive”.
With `CC(C)CC(=O)CC(C)CC(C)C` (stereo not given) the outcome [9] was “inactive”.
For `Oc1ccc(Oc2ccccc2)cc1`, the AC50 [10] was 6.92 µM (active).
In the case of `NC(N)=Nc1nc(CSCCC(N)=NS(N)(=O)=O)cs1`, the outcome [11] is reported as “inactive”, the outcome [12] is reported as “inactive” and the outcome [13] is reported as “inactive”. The outcome [14] was “inactive”, the outcome [15] was “inactive” and the outcome [16] was “inactive”. The outcome [17] was “inactive”, the outcome [18] was “inactive” and the outcome [19] was “inactive”. For the same molecule, the outcome [20] was “inactive”, the outcome [1] was “inactive” and the outcome [2] was “inactive”. The outcome [3] was “inactive”, the outcome [4] was “inactive” and the outcome [5] was “inactive”. For the same molecule, the outcome [6] was “inactive” and the outcome [7] was “inactive”.
